# Active and inactive are the calls of the source. The rule behind the calls is not given here.
# Biological target: Bifunctional epoxide hydrolase 2 (Homo sapiens) (UniProt P34913)
# Test: sEH inhibitor concentration-response potency, dose response, biochemical, human sEH, fluorescence, Infinite200 (AID 1026)
# Details: recombinant human sEH, fluorogenic substrate, at 0.2 µM, stronger effect = higher value
# Bifunctional epoxide hydrolase 2 (Homo sapiens), sequence (P34913 whole entry, looked up): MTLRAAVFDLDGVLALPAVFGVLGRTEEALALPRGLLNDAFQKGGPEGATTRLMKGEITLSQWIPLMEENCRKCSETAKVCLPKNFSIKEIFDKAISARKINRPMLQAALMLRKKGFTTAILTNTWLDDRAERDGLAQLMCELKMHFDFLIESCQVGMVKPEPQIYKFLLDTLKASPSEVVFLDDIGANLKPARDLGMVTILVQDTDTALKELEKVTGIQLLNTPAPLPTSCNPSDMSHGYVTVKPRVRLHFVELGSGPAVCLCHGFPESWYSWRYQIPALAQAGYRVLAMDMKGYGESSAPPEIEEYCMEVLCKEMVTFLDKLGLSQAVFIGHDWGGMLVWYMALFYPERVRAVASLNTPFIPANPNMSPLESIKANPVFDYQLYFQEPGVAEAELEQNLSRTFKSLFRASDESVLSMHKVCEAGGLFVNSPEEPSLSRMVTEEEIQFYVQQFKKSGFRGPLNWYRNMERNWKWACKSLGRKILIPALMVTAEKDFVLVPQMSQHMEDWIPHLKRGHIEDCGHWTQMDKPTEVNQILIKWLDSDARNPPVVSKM
row,SMILES,inhibition
1,O=C(NCCC(c1ccccc1)c1ccccc1)c1ccc(Br)o1,72% (inactive)
2,CC(c1ccccc1)N1CCn2c(nc3cc(NC(=O)NC4CCCCC4)ccc32)C1 (stereo not given),70.1% (inactive)
3,O=C(Cc1ccc(Cl)cc1)Nc1ccc(N2CCN(C(=O)c3ccco3)CC2)c(Cl)c1,64.8% (inactive)
4,Cc1c(Cl)c([N+](=O)[O-])nn1Cc1ccc(C(=O)N/N=C\c2cccc(Br)c2)o1,66.8% (inactive)
5,Cc1ccc(SCCC(=O)NCCSCc2ccccc2C)cc1,52.5% (inactive)
6,CCC(=O)N1CCc2cc(S(=O)(=O)CCC(=O)NCCC3=CCCCC3)ccc21,40% (inactive)
7,CCN(CCCNC(=O)C1CCN(S(=O)(=O)N2CCC3(CC2)OCCO3)CC1)c1ccccc1,53.8% (inactive)
8,O=C(NC1CCCCCCC1)C1CCN(S(=O)(=O)N2CCC3(CC2)OCCO3)CC1,49.5% (inactive)
9,O=C(Nc1cccc2ccccc12)c1ccc(OC(=S)N2CCOCC2)cc1,68.8% (inactive)
10,O=C(CCCCCn1c(=S)[nH]c2ccccc2c1=O)NCc1ccc2c(c1)OCO2,59.3% (inactive)
11,COc1ccc(C2CCCN2C(=O)Nc2ccc(Cl)cc2)cc1OC (stereo not given),71.3% (inactive)
12,Cc1ccc(NC(=O)NCCCc2ccccc2)cc1,48.7% (inactive)
13,CC(C)c1ccc(NC(=O)N2CCC(c3nc4ccccc4o3)CC2)cc1,66.3% (inactive)
14,CCC(CC)NC(=O)COC(=O)c1ccc(OCC(=O)Nc2ccccc2OC)c(OC)c1,48.6% (inactive)
15,O=C(NCc1ccc2c(c1)OCO2)C1CCC(CNS(=O)(=O)c2cccc3nsnc23)CC1 (stereo not given),59.7% (inactive)

# From PubChem BioAssay AID1026 (Columbia University Molecular Screening Center, 2008)
